Most compounds without a hit are left out; they make up all but 2.4% or so of the library.
D2 PAM-1 – positive allosteric modulators of human D2 dopamine receptor; AID 624464; hit rate 0.23% among 360,000; potentiation, % (no concentration beside the values); DiscoveRx D2 beta-arrestin cells, luminescence, 90 min; 100% = 57 uM dopamine signal; in the data active = potentiation above about 50%; inconclusive = mostly about 30% to 49%
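D2 cells co-treated with compound plus 50 nM dopamine (EC20) for 90 min at 37 deg C to detect potentiation. Beta-arrestin recruitment was read as enzyme-fragment luminescence after 1 h at ambient temperature. Full response was set by 57 uM dopamine.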
D2 antagonist – antagonists of human D2 dopamine receptor; P14416; HEK293 TREx D2 cells, calcium flux, dopamine EC80; inhibition, % at 10 µM; hit rate 2% among 340,000; in the data active = inhibition above about 30%; inactive = below that, where a call was filed; note: 0% is about no effect
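Overnight-induced (tetracycline, 30 C) HEK293 T-REx cells carrying force-coupled D2 receive a no-wash calcium dye, then compound, then EC80 dopamine at 180 s; signals are read kinetically throughout.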
D2 ag-1 – activates the human D2 dopamine receptor; DiscoveRx PathHunter D2 beta-arrestin, luminescence, 90 min; 100% = 57 uM dopamine signal; activation, % (concentration not given with the values); hit rate 0.084% among 360,000; AID 624465; in the data active = activation above about 40%; inconclusive = between about 15% and that limit
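Agonist mode: compounds alone added to overnight-plated D2 PathHunter cells for 90 min at 37 C, with 57 uM final dopamine (EC100) defining full response. Beta-arrestin recruitment detected by chemiluminescent reagent, read after 1 h at ambient temperature.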
D2 ag-2 – D2 dopamine receptor (human) agonism | hit rate 0.53% among 340,000 | AID 485358 | HEK293 T-REx D2 cells, calcium flux agonist mode | activation, % at 2 µM;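 active = activation over 3 SD above normal in the single-dose calcium agonist read, cut at about 30% in these data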; note: 0% is about no effect
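Tetracycline-induced HEK293 Trex cells with D2 receptor force-coupled to calcium signaling, plated overnight at 30 C and loaded with no-wash calcium dye. Calcium flux read kinetically for 180 s after compound addition; responses flag agonists.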
D2 PAM-2 – D2 dopamine receptor (human) potentiation | HEK293 T-REx D2, calcium flux, EC20 dopamine potentiation | potentiation, % at 10 µM | hit rate 0.34% among 340,000 | AID 485347 | P14416;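 active = potentiation over 3 SD above the plate norm, cut at about 30% in these data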; note: 0% is about no effect
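Tetracycline-induced HEK293 T-REx cells force-coupled to calcium signalling expressed D2; compounds were pin-added after a 10 s baseline, read kinetically 180 s, then an EC20 dopamine challenge followed with a further 180 s calcium read.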
D3 arrestin ag – activates human D3 dopamine receptor beta-arrestin recruitment; shares compounds with D2 ag-2; DiscoveRx D3 beta-arrestin cells, luminescence, 90 min; Potency, µM (titrated, usually from 76.9 µM), without a hit: at the top dose activation, most hits filed as activators; hit rate 4% among 2,300; AID 720506;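 note: potency is the fitted concentration of half-maximal effect; 100% = dopamine control response; nearly all actives have a fitted effect of over 70% in size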
Target sequence (P35462 whole entry, looked up): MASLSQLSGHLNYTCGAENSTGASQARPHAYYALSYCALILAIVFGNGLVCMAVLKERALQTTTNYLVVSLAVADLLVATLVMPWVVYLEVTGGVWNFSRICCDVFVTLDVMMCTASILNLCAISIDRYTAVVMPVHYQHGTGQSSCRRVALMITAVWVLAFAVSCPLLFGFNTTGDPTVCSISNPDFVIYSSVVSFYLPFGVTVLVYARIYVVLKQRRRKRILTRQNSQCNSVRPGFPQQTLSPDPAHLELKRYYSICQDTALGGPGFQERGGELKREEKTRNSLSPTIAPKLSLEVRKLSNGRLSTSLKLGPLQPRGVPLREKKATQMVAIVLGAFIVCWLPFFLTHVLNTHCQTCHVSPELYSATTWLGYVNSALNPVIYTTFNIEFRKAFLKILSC
D2 ag-3 – D2 receptor agonism, beta-arrestin counterscreen; shares compounds with D2 ag-2; DiscoveRx PathHunter D2 beta-arrestin, luminescence, 90 min; response scale: percent relative to full dopamine signal; Potency, µM (series often up to 76.9 µM), inactives show at the highest dose activation, most hits filed as activators; hit rate 5.9% among 2,300; AID 720507; note: potency is the fitted concentration of half-maximal effect; % of control where 0% means no effect; nearly all actives have a fitted effect of over 70% in size
Starred values were filed as active, the others as inactive; ? = inconclusive; nt = no result shown. Unless noted, calls come from the whole dose curve; as a rule, active = well fitted activation curve with a large enough effect; inconclusive = small, poorly fitted or top-dose-only effect; inactive = flat fitted curve, though single readings scatter.

SMILES | D2 PAM-1 | D2 antagonist | D2 ag-1 | D2 ag-2 | D2 PAM-2 | D3 arrestin ag | D2 ag-3
CCOC(=O)C1CCCN(S(=O)(=O)c2ccc(C)cc2)C1 (configuration not stated) | 0 | -14 | -1 | 1 | 3 | nt | nt
CN(C)/C=C1\C(=O)Nc2ccccc21 | -20 | -4 | -4 | 0 | -11 | nt | nt
CCOc1ccccc1NC(=O)C(C)Sc1nc2c(c(=O)[nH]1)CCCC2 (configuration not stated) | nt | nt | nt | nt | -4 | nt | nt
Cc1coc2cc3oc(=O)c(CC(=O)NCc4cccc(Cl)c4)c(C)c3cc12 | nt | nt | nt | nt | 3 | nt | nt
OCC[C@H]1C[C@@H](O)[C@H](O)[C@]2(OCc3ccccc32)O1 | -3 | -2 | -2 | 0 | 6 | -4% | 0%
NC[C@H](Cc1ccccc1)NCCCCC1CCCCC1 | -9 | -3 | -2 | 33* | -18 | 2% | 10%
CCOc1ccc(S(=O)(=O)Nc2cccc(C(=O)N3CCN(c4cccc(OC)c4)CC3)c2)cc1 | -20 | nt | ? | nt | nt | ? | 25%
CCCCN(CC)CCCNC(=S)Nc1ccc2nc3n(c(=O)c2c1)CCCCC3 | -2 | 60* | 10 | 86* | -31 | -6% | 26%
CCOc1ccc(CNC(=O)CCn2nc(C)c3c(C)n(-c4ccccc4)nc3c2=O)cc1 | nt | nt | nt | 0 | -2 | nt | nt
Cc1ccc(SCC(=O)Nc2cccc(C(=O)NC(C)(C)C)c2)cc1 | -17 | -2 | -9 | 0 | -6 | nt | nt
COc1ccc(NC(=O)N2CCCCC2c2cccnc2)cc1 (configuration not stated) | 1 | 23 | -1 | -1 | 14 | nt | nt
COc1cccc(-c2c(C(=O)N/N=C(\C)c3cccs3)nnn2-c2nonc2N)c1 | -6 | 3 | -2 | 37* | -2 | -8% | -4%
Cc1cccc(OCC(=O)OCc2cc(=O)n3nc(C4CC4)sc3n2)c1 | nt | nt | nt | 1 | 6 | nt | nt
COc1ccc(OC)c(NC(=O)CCN2CCN(C/C=C/c3ccccc3)CC2)c1 | -22 | 18 | -4 | 49* | -28 | -5% | 9%
Oc1ccc(-c2csc(-c3cccnc3)n2)cc1O | 16 | 4 | 6 | 31* | -10 | 16µM* | 15%
Fc1cccc(CN2CCc3nc(Nc4ccc5c(c4)OCCO5)ncc3C2)c1F | nt | nt | nt | 6 | 1 | nt | nt
COc1ccc(CCNC(=O)CNCCc2ccc(F)cc2)cc1 | -16 | 1 | -7 | -1 | 0 | nt | nt
Cc1ccc(S(=O)(=O)N(C)c2ccccc2)cc1 | 4 | -1 | -4 | 1 | -4 | nt | nt
O=C(CSc1nc2c([nH]c3ccccc32)c(=O)n1-c1ccc(Cl)cc1)NCc1ccccc1 | nt | nt | nt | 0 | 9 | nt | nt
Cc1nn(Cc2ccc(F)cc2)c2sc(C(=O)Nc3nccs3)cc12 | ? | -6 | ? | -1 | 0 | nt | nt
COc1ccc(CCN2CC(C(=O)Nc3cc(F)ccc3F)CC2=O)cc1OC (configuration not stated) | -2 | -1 | -1 | -1 | -9 | nt | nt
CCN(CC)CCOC(=O)c1ccc(NC(=O)c2cc3c(=O)n(CC)c4ccccc4c3s2)cc1 | nt | nt | nt | nt | 16 | nt | nt
CCCCCn1c(NCc2ccc(OC)cc2)nc2ccccc21 | nt | nt | nt | 0 | 0 | nt | nt
Clc1ccc(CN2CCN(c3ncccn3)CC2)cc1Cl | 20 | 77* | 65* | 80* | -35 | ? | 14µM*
CCOc1ccc(C(c2c(O)cc(C)n(CCOC)c2=O)N2CCN(c3ccccc3)CC2)cc1 (configuration not stated) | nt | nt | nt | 25 | -16 | nt | nt
COc1cc(C#Cc2c(-c3cncn3C)n(C)c3ccc(-c4cnc(N5CCOCC5)nc4)cc23)cc(OC)c1 | -7 | nt | -2 | nt | nt | nt | nt
